The values that follow come from PubChem BioAssay AID778 (Sanford-Burnham Center for Chemical Genomics, 2007).

Hit rate of the full screen: of about 96,000 compounds, about 20,000 (21%) were called active. These entries were drawn from the full list. Values without a mark were called inactive.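 How the source made its calls: active means CYP2C19 inhibition above a set limit at 5 µM in the primary screen (cut at about 50% in these data); inactive means the rest.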

In the test the target is Cytochrome P450 2C19 (Homo sapiens) (UniProt P33261). As to the kind of experiment: blockers of cytochrome P450 2C19 activity – biochemical, luminescence, ADME assay, primary screen (AID 778).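 Further: plate controls were negative control wells for no effect and 2.5 mM tranylcypromine positive control for full effect.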 The settings on record: CYP2C19 Supersomes, luciferin-H EGE luminescence, 30 min; at 5 µM; hits give high values.
Cytochrome P450 2C19 (Homo sapiens), sequence (P33261 whole entry, looked up): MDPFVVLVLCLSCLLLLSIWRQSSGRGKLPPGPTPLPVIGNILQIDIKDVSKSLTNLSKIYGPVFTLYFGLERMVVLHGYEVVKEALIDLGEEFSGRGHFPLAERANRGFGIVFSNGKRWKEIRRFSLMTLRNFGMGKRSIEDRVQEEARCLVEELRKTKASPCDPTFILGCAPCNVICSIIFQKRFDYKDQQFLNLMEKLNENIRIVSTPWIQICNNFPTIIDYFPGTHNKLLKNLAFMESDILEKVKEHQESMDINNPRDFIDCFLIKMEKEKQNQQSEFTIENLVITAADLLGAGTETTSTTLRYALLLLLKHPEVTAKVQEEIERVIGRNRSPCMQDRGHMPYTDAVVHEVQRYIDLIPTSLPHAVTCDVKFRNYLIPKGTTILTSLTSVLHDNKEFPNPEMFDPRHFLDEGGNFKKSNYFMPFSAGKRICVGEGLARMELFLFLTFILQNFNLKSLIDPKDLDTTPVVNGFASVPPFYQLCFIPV
Broadly, the inhibition is the drop in the measured response relative to a control, in per cent. In the case of `CC(Sc1nnc(Cc2ccc([N+](=O)[O-])cc2)o1)C(N)=O` (stereo not drawn), the inhibition was 16.6%. The same measure for `COc1ccc(-n2nc(C(=O)NCC(=O)Nc3cccc(C)n3)c3ccccc3c2=O)cc1`: -1.3%. Regarding `COC(=O)Cn1c2ccc(C)cc2c2nc(C)sc21`, the inhibition is -3.3%. For `COc1ccc(-c2c3c(=O)n(C)c(=O)n(C)c3cn2NC(C)=O)cc1`, the inhibition was -2.1%. The same measure for `CCC(C)n1[nH]c(=O)cc1N` (stereo not drawn): 6.5%; for `CCc1ccc2oc(=O)cc(CN3CCCCC3C)c2c1` (stereo not drawn): 92.7% (active). The same measure for `Fc1ccc2[nH]c3c(N4CCN(Cc5ccc6c(c5)OCO6)CC4)ncnc3c2c1`: 61.2% (active). For `CC(C)C(c1nnnn1Cc1ccccc1)N1CCC(C(N)=O)CC1` (stereo not drawn) the value was 10%; for `CN(C)S(=O)(=O)c1ccc(NC(=O)COC(=O)c2n[nH]c3ccccc23)cc1`, -17.2%.

`Cc1ccc2c(NC(=O)C3CC3)cccc2n1`: the inhibition was 3.3%. For `Cc1ccccc1C(=O)Nc1cccc(-c2nnc(SCC(=O)O)n2C)c1` the value was -18.4%. With `CC(C)(C)NC(=O)NC(=O)COC(=O)CCC1CCCCC1`, the inhibition is -4.7%. For `CC12COC3(C(=O)Nc4ccc(Cl)cn4)CC1CCC32C` (stereo not drawn) the value was 16.5%. For the molecule `COc1ccc(OCC(=O)N2CCN(C(=O)COc3ccccc3)CC2)cc1`, the inhibition is 19.3%. `CC1(C)CC(=O)C(C=NCCN2CCN(C(=S)Nc3cccc(Cl)c3)CC2)=C(O)C1`: the inhibition is 60.5% (active). The same measure for `COCCn1c(C)cc(C2=NNC(=Nc3ccc(F)cc3)SC2)c1C`: 20.2%; for `COC(=O)C1C(=O)CC(C)(O)C(C(=O)OC)C1c1ccc2c(c1)OCO2` (stereo not drawn): 29.1%; for `Cc1cccc(N(CC(O)CN(C)C)S(=O)(=O)c2ccccc2)c1` (stereo not drawn): -5.2%. For `COc1ncnc2c1N=C1CC(C)(C)CC(N)=C1S2` the value was 4.5%; for `CCOc1cc(C(=O)N2CCc3cc(OC)c(OC)cc3C2)ccc1OC(F)F`, 51.6% (active).

With `COc1ccc(CCNC(=O)c2ccco2)cc1`, the inhibition is 55.3% (active). `CCOc1ccc(-c2nc(C)sc2CC(=O)O)cc1`: the inhibition was 12.3%. On to `Cc1csc(OCC(=O)Nc2ccc(C)c(C)c2)n1`, for which the inhibition was 15.8%. The same measure for `CN1CCN(CC(O)COCc2ccc3c(c2)OCO3)CC1` (stereo not drawn): -20.9%; for `CC(C)c1ccc(NC(=O)NC2CCCCC2)cc1`: -15.2%; for `CCOC(=O)c1ccc(N2C(=O)CC(Sc3nc(O)c(CC)c(=O)[nH]3)C2=O)cc1` (stereo not drawn): -1%. Turning to `Cc1ccc(-c2noc(CSc3nnnn3-c3ccccc3)n2)cc1`, the inhibition was 73.4% (active).

In the case of `O=C(NCc1cccnc1)c1cn(-c2ccccc2)nc1-c1cccs1`, the inhibition is 89.6% (active). Regarding `O=C(CN1CCOCC1)Nc1c(-c2ccccc2)c2cc(Br)ccc2[nH]c1=O`, the inhibition was 4.9%. The same measure for `CCOc1ccc(OCC)c(NC(=O)C(NS(=O)(=O)c2ccc3c(c2)oc(=O)n3C)C(C)C)c1` (stereo not drawn): 20.9%; for `Nc1ccccc1SCc1cc([N+](=O)[O-])cc2c1OCOC2`: 19.4%; for `CCCCC(=O)Nc1cc(C)c2c(=O)oc3ccccc3c2n1`: 16.3%. `CCOC(=O)c1nn(-c2cccc(C)c2)cc1C(=O)c1ccccc1`: the inhibition was 75.3% (active). For `C=C(C)Cn1c(C)cc(C)c(S(=O)(=O)c2ccccc2C)c1=O` the value was 19.6%. The same measure for `O=C1CSC2=NCN(c3ccccc3)CN12`: 3.1%; for `COc1cccc(Nc2nnc(SCC(=O)N3CC(C)OC(C)C3)s2)c1` (stereo not drawn): 36%. For `Cc1nc2ccccc2c(=O)n1CCCn1ccnc1` the value was 50.8% (active); for `O=[N+]([O-])c1ccc(NCCCN2CCOCC2)c(Cl)c1`, 52% (active); for `O=C(c1cnn2ccccc12)N1CCc2ccccc21`, 25.2%. Turning to `Cc1nc(Cl)c2oc3ccccc3c2n1`, the inhibition is 49.8%.

As to `COCCCn1c(Cc2csc(Nc3cccc(Cl)c3)n2)nnc1SCC(=O)OC1CCCCC1`, the inhibition is 27.4%.

With `CCOc1cc(/C=N/n2cnnc2)c(Br)cc1O`, the inhibition was 5.4%. For `O=C(O)CCN=C1CCc2ccccc2N1` the value was 0.2%; for `CSc1cc(C)n(-c2ccccc2C)c(=S)c1C(C)=O`, -14.7%; for `CCOC(=O)c1cnn(Cc2ccccc2Cl)c1N`, 30.5%. For `Cc1ccc(N2C(=O)S/C(=C/c3cn(C)c4ccccc34)C2=O)cc1` the value was -7.8%. For `COC(=O)c1ccccc1NC(=O)CSc1ccccn1` the value was 26.9%.

As to `CCCCOC(=O)c1[nH]c(C)c(C(=O)OC)c1C`, the inhibition is 81.6% (active). For `CC1(C)COC(c2cccn2Cc2ccccc2Cl)=N1` the value was 2.4%; for `Cc1cccc(NC(=O)c2ccc(OCC(=O)NCc3ccccc3)cc2)c1C`, -8%; for `O=C(CSc1nnc(Cn2cnc3ccccc32)o1)c1ccccc1`, 6.9%.

`CNC(=S)NNC(=O)c1sccc1OCc1ccccc1`: the inhibition was 20.4%. The same measure for `COc1ccc(CCN(C)CCN2C(=O)c3ccccc3C2=O)cc1OC`: 2.8%; for `O=C(CSc1nnc(-c2cccs2)n1Cc1ccccc1)N1CCc2ccccc2C1`: 31.9%; for `O=C(Cn1cnc2c(cnn2-c2ccccc2)c1=O)NCc1ccccc1`: -10.8%. The same measure for `CCOC(=O)c1sc(NC(=O)CSc2nc(C)cc(C(F)(F)F)n2)c(C#N)c1C`: 19.8%. Regarding `COc1cccc(NC(=O)CN(C)S(=O)(=O)c2ccc(C)cc2)c1`, the inhibition is 78.9% (active). Consider `CCOC(=O)C1=C(CSc2nnnn2C)N(C)C(=O)NC1c1ccccc1` (stereo not drawn), for which the inhibition was 79.5% (active). For `Cc1cc(N)n2nc(-c3ccc(C(C)(C)C)cc3)cc2n1` the value was 26.1%. For `O=C(NCC1CCC(C(=O)O)CC1)OCc1ccccc1` (stereo not drawn) the value was 2.9%. The same measure for `N#CCCn1cnc2ccccc21`: 1.7%. In the case of `CC(=O)C1C(c2ccc(Cl)cc2)NC(=O)NC1(O)C(F)(F)F` (stereo not drawn), the inhibition is 39%. For the molecule `CCCC(=O)C1CCN(Cc2ccccc2)CC1`, the inhibition was 30.5%. For `COCCN1C(=O)c2oc3c(C)cc(C)cc3c(=O)c2C1c1cccc(O)c1` (stereo not drawn) the value was 70.6% (active). For `COc1ccc2occ(C(=O)c3ccc(N=C(C)N(C)C)cc3)c2c1` the value was 30.2%; for `COc1ccc(C(=O)CSc2nccc(=O)[nH]2)cc1`, -4%. With `CCCSC1=C(C#N)C(c2ccccc2C)C(C(=O)OC)C(=O)N1` (stereo not drawn), the inhibition was 41%. As to `C#CCN1CC(C)/C(=N/O)CC1C` (stereo not drawn), the inhibition was -17%. For `CCCOC(=O)c1[nH]c2c(c1C)C(=O)CC(c1cccs1)C2` (stereo not drawn) the value was 39.9%; for `CN(Cc1ccccc1)c1nc2c(c(=O)[nH]c(=O)n2C)n1CCSc1nc2ccccc2[nH]1`, 38.5%; for `N#Cc1ccccc1-n1c(N)c(C(=O)N2CCCC2)sc1=S`, 17.2%. Take `Cc1ccc(S(=O)(=O)NCCSC(C)(C)C)cc1`: the inhibition is 11.6%. The same measure for `O=C(CCCN1C(=O)c2cccc3cccc(c23)C1=O)N1CCN(Cc2ccc3c(c2)OCO3)CC1`: 78.8% (active); for `CCCc1[nH]nc2c1C(c1c(C)nn(-c3ccccc3)c1Cl)C(C#N)=C(N)O2` (stereo not drawn): 49.2%; for `O=C(O)c1ccc(COc2c(F)c(F)cc(F)c2F)o1`: -3.2%. For `Brc1ccc(C2=CC(c3ccco3)n3ncnc3N2)cc1` (stereo not drawn) the value was 33%; for `O=C(O)C1OC(C(=O)O)C2C1C(F)(F)C2(F)F` (stereo not drawn), -0.7%; for `COc1ccc(-c2oc3ncn(Cc4ccco4)c(=N)c3c2-c2ccc(OC)cc2)cc1`, 33.8%.

As for `Nc1nonc1-c1noc(-c2ccc(Br)o2)n1`, the inhibition was 47.6%. On to `Cc1noc(C)c1C(=O)N1CCOCC1`, for which the inhibition was -2.1%. The same measure for `O=c1c([N+](=O)[O-])cc(C(F)(F)F)cn1Cc1cccc(Cl)c1`: 24.2%. For `COc1ccc(NC(=O)CN2CCN(S(=O)(=O)c3ccc(F)cc3)CC2)cc1Cl` the value was 0.5%; for `CN1CCN(S(=O)(=O)c2ccc(NC(=O)C3CCCO3)cc2)CC1` (stereo not drawn), 3.5%. Take `CSc1nc(N)c(C#N)c(-c2ccccc2Cl)c1C#N`: the inhibition is -13.6%. For `CC(C)c1ccc(OCC(O)Cn2cnc3ccccc32)cc1` (stereo not drawn) the value was 7.2%; for `CCC(=O)Nc1ccc(C(=O)Nc2cc(C)on2)cc1`, 14.7%; for `O=C(NCCC1=CCCCC1)C1CCN(Cc2cnn(-c3ccccc3)c2-n2cccc2)CC1`, 25.4%. For `O=C(c1c(Cl)nc2sccn12)N1CCCc2ccccc21` the value was 91.5% (active). Consider `FC(F)(F)c1cccc(Nc2ncnc3ccccc23)c1`, for which the inhibition was 44.1%. Consider `O=C(COc1ncnc2c(Cl)cc(Cl)cc12)N1CCN(S(=O)(=O)c2ccccc2)CC1`, for which the inhibition was -6.9%. Turning to `COc1ccc(NC(=O)Nc2cccc3cccnc23)cc1`, the inhibition was 31%. In the case of `Cc1ccc(-n2ncc3c(Nc4cccc(C(=O)O)c4)ncnc32)cc1`, the inhibition was -20%.

`COc1cccc(C2/C(=C(/O)c3ccncc3)C(=O)C(=O)N2CCCN(C)C)c1` (stereo not drawn): the inhibition is -12.6%.

On to `CCCc1ccc(-c2csc(NC(=O)Cc3cccs3)n2)cc1`, for which the inhibition is 28%. For `CSc1nc(C)nc2c1c(=O)n(C)c(=O)n2C` the value was -8.7%; for `Cn1c(NN)nc2sc3c(c2c1=O)CCC3`, 78.4% (active); for `O=C(Nc1ccc(Sc2ccc(Br)cc2)cc1)c1ccco1`, 6.9%. As for `Cn1c(=NC(=O)CSCC(=O)N2CCCCC2)sc2ccccc21`, the inhibition was 73.6% (active).
